From PubChem BioAssay AID463173 (ICCB-Longwood Screening Facility, Harvard Medical School, 2010)
Screen size: about 52,000 compounds; about 4,300 (8.3%) were called active. This is one part of a sample in which actives are shown more often than they occur. Rule as the data show it: active = survival mostly below about 52% (no sharp cut-off); inactive = mostly above about 56%.

System: DeltatarO mutant
Test: S. aureus survival, RN4220 and DeltatarO strains – OD600, teichoic acid synthesis inhibitors, primary screen (AID 463173)
Conditions: S. aureus RN4220 wild type/DeltatarO growth, OD600, 18 h, active compounds read low, screened at 18.75 µg/mL (by protocol)

SMILES | survival
Cc1ccc(C)c(CSc2nc3ncccc3[nH]2)c1 | 73% (inactive)
Cc1cc(C)cc(NC(=O)N2CCC(CN3CCc4ccccc4C3)CC2)c1 | 72% (inactive)
Cc1cccc(CSc2ncccc2C(=O)O)c1 | 47% (active)
c1ccc(N2CCN(N=C3c4ccccc4-c4ccccc43)CC2)nc1 | 18% (active)
COc1ccccc1NC(=O)CN1C(=O)CCSc2ccccc21 | 89% (inactive)
O=C(NCCc1ccccc1)C(=O)NCC(c1ccco1)S(=O)(=O)c1cccs1 (stereo unspecified) | 94% (inactive)
Cc1ccc(NC(=O)CCCn2c(=O)c3cccn3c3ccccc32)cc1Cl | 68% (inactive)
CCCn1c(=NC(=O)c2cc3ccccc3o2)c(C(=O)OCC)cc2c(=O)n3ccccc3nc21 | 27% (active)
Cc1ccc(C(=O)Nc2cccc(-c3nc4cccnc4s3)c2C)cc1 | 111% (inactive)
CC(=O)Nc1ccc(C2Sc3ccccc3NC3=C2C(=O)c2ccccc23)cc1 (stereo unspecified) | 116% (inactive)
Cc1ccc(CNS(=O)(=O)c2cc3c(cc2Cl)NC(=O)CO3)o1 | 106% (inactive)
Cc1nn(C)c2c1c(C(F)(F)F)cc(=O)n2CC(=O)NCCC(C)C | 95% (inactive)
COc1ccccc1CNC(=O)C1CCN(c2nc3ccc(Cl)cc3[nH]2)CC1 | 25% (active)
CCOc1ccc2c(c1)c(=O)c(S(=O)(=O)c1ccc(C)cc1)cn2Cc1ccccc1Cl | 82% (inactive)
CCOC(=O)/C(C#N)=C\c1ccc(-c2cccc(C(F)(F)F)c2)o1 | 84% (inactive)
CCOC(=O)C1CCCN(C(=O)c2ccc(-n3ccc4ccccc43)s2)C1 (stereo unspecified) | -1% (active)
Cc1cc(C)c(NC(=O)CN2c3ccccc3S(=O)(=O)c3ccccc32)c(C)c1 | 106% (inactive)
COc1ccccc1NC(=O)C1=C(C)Nc2nnnn2C1c1ccc(C(F)(F)F)cc1 (stereo unspecified) | 66% (inactive)
COc1ccc(C2C(C(=O)Nc3ccccc3)=C(C)Nc3nc(-c4ccccc4)nn32)cc1OC (stereo unspecified) | 85% (inactive)
CCOC(=O)CSc1nc2cc3c(cc2c(=O)n1CCCC(=O)NCCc1ccc(OC)c(OC)c1)OCO3 | -2% (active)
O=C(Cn1ccn(-c2ccc(F)c(F)c2)c(=O)c1=O)Nc1ccccc1F | 65% (inactive)
O=C(Cn1cnc2onc(-c3ccc(F)cc3)c2c1=O)Nc1ccc(F)c(Cl)c1 | 84% (inactive)
CSc1ncc(Cl)c(C(=O)Nc2nc3ccc(F)cc3s2)n1 | 98% (inactive)

SMILES | survival
CCOc1ccccc1NC(=O)CSc1nc2c(oc3ccccc32)c(=O)n1-c1ccc(C)c(C)c1 | 88% (inactive)
COc1ccc(NS(=O)(=O)c2cc3[nH]c(=O)c(=O)[nH]c3cc2C)cc1Cl | 94% (inactive)
CC1CCCN(S(=O)(=O)c2ccc(NC(=O)CSc3nc4ccccc4o3)cc2)C1 (stereo unspecified) | 58% (inactive)
Cc1ccc(/C=C2\SC(=O)NC2=S)o1 | 33% (active)
O=C(NC1CCCCCC1)c1ccc2c(c1)sc1nc(-c3ccc(F)cc3)cn12 | 85% (inactive)
Cc1ccc(-c2noc(CNC(=O)c3ccc(C)c(Cl)c3)n2)cc1 | 49% (inactive)
CCOC(=O)c1ccccc1NC(=O)c1cc2c(s1)-c1c(C)cccc1OC2 | 137% (inactive)
CC(=O)c1cccc(N(C(=O)Cn2nnc3ccccc32)C(C(=O)NCc2ccccc2)c2ccc(F)cc2)c1 (stereo unspecified) | 85% (inactive)
CCCCOc1ccc(CNC(=O)CCCN2C(=O)CSc3c2c(C)nn3-c2ccccc2)cc1 | 72% (inactive)
COc1cc(Cl)c(C)cc1NC(=O)c1ccc2c(SCC(=O)O)c3c(nc2c1)CCCC3 | 41% (active)
COc1ccc(CNC(=O)Cn2nc3c(cc2=O)CCCC3)cc1 | 46% (active)
COc1ccc(OC)c(S(=O)(=O)N2CCC(C(=O)NCCC3=CCCCC3)CC2)c1 | 92% (inactive)
Cc1cccc(Nc2c(-c3ccsc3)nc3nc(C)cc(C)n23)c1 | 130% (inactive)
Cc1ccc(N2CCN(S(=O)(=O)c3ccc(F)c(C(=O)Nc4ccc(Cl)cc4Cl)c3)CC2C)cc1 (stereo unspecified) | -4% (active)
O=C(CSc1nc2c([nH]c3ccccc32)c(=O)n1-c1ccc(F)cc1)Nc1ccc2c(c1)OCO2 | 58% (inactive)
Cc1ccc(NCc2cccn2-c2nnc(N3CCCCCC3)s2)cc1 | 78% (inactive)
CCOC(=O)c1scc(-c2ccccc2)c1S(=O)(=O)N1CCN(c2ccccc2OC)CC1 | 94% (inactive)
CSc1nnc(COc2ccc(Br)cc2)n1Cc1ccccc1 | 97% (inactive)
O=C(C1CCN(S(=O)(=O)c2ccc(Br)s2)CC1)N1CCN(c2ccc(F)cc2)CC1 | 87% (inactive)
Cc1ccc(-c2nnc3ccccc3c2C(=O)Nc2ccc(F)cc2)cc1 | 100% (inactive)
CC1CCN(c2oc(-c3ccc(COc4ccc(Cl)cc4)o3)nc2C#N)CC1 | 81% (inactive)
CC1CCCN(Cc2c(O)ccc3c(=O)c(-c4ccccc4Cl)c(C(F)(F)F)oc23)C1 (stereo unspecified) | 43% (active)
COc1cc(NC(=O)Cn2c(=O)n(Cc3ccccc3)c(=O)c3oc4ccccc4c32)cc(OC)c1 | 85% (inactive)

SMILES | survival
Cn1nnc2c(N3CCN(c4ccccc4)CC3)ncnc21 | 74% (inactive)
COc1ccc(CN2CCCN(CC(=O)Nc3ccc4c(c3)OCCO4)S2(=O)=O)cc1 | 74% (inactive)
CCOc1ccc(-n2c(=O)c3c(C)c(C)sc3n(CC(=O)Nc3ccc(CC)cc3)c2=O)cc1 | 46% (active)
Cc1ccc2nc(-c3ccc(C)c(NC(=O)Cc4ccccc4)c3)oc2c1 | 77% (inactive)
CCc1c(C)c2ccc(O)c(CN3CCN(c4ccc(F)cc4)CC3)c2oc1=O | 55% (inactive)
O=C1CN(C(=O)Cc2ccc(F)cc2)C(c2ccccc2)c2cc(Cl)ccc2N1 (stereo unspecified) | 127% (inactive)
Cn1c(=O)cc(SCC(=O)NCc2ccc(F)cc2)c2ccc(Cl)cc21 | 91% (inactive)
CC(C(=O)NCc1ccco1)N1C(=O)c2ccccc2C1=O (stereo unspecified) | 57% (inactive)
Cc1ccc(CCNC(=O)Cn2ncc3c([nH]c4ccc(C)cc43)c2=O)cc1 | 119% (inactive)
O=C(Nc1ccc(F)c(Cl)c1)N1CC=C(c2c[nH]c3ccccc23)CC1 | 77% (inactive)
Cc1cccc(NC(c2cccc(Cl)c2)c2ccc3cccnc3c2O)n1 (stereo unspecified) | 2% (active)
CCOc1ccc(-c2cn3c(n2)sc2cc(C(=O)NCCCN4CCCCCC4)ccc23)cc1 | -2% (active)
CCCn1cc(S(=O)(=O)c2ccc(C)c(C)c2)c(=O)c2cc(F)c(N3CCC(C)CC3)cc21 | 67% (inactive)
COc1ccccc1NC(=O)c1ccc(-c2nc(COc3ccc(C)cc3)c(C)o2)cc1 | 83% (inactive)
Cc1cccc(-n2c(C)nc3cc(C(=O)NCCC4=CCCCC4)ccc32)c1 | 71% (inactive)
O=C(Nc1ccc(F)c(Cl)c1)C1CCCN(S(=O)(=O)c2cccc3nsnc23)C1 (stereo unspecified) | 67% (inactive)
CCC1=Nc2cc(C(=O)NC3CCC(C)CC3)ccc2Sc2ccc(C)cc21 (stereo unspecified) | 39% (active)
COc1ccc(N2CCN(C(=O)c3noc4c3CCCCC4)CC2)cc1 | 72% (inactive)
O=C(CSc1nc2c([nH]c3ccccc32)c(=O)n1-c1ccccc1)c1ccc(Cl)cc1 | 92% (inactive)
CCN(CCCNC(=O)c1cc2c(=O)n(CC)c3ccccc3c2s1)c1ccccc1 | 47% (active)
CCCN1C(C(=O)c2ccccc2)=C(OC(=O)C(C)(C)C)c2ccccc2S1(=O)=O | 53% (inactive)
CCN(CC)S(=O)(=O)c1ccc(OC)c(-n2cnnn2)c1 | 65% (inactive)
Cc1oc2cc3oc(=O)c(CC(=O)NCc4ccccc4)c(C)c3cc2c1C | 73% (inactive)

SMILES | survival
O=C(C1CCC1)N1CCc2cc(S(=O)(=O)NCc3ccc(F)cc3)ccc21 | 93% (inactive)
CCOC(=O)Cc1ccc(NC(=O)N(Cc2ccc(OC)cc2)C2CCN(C(C)=O)CC2)cc1 | 88% (inactive)
O=C(Nc1ccc(C(=O)OCc2cc(=O)n3c4c(sc3n2)CCCC4)cc1)c1ccccc1 | 25% (active)
O=C(Nc1sc2c(c1C(=O)NCC1CCCO1)CCCC2)c1cc(=O)c2ccccc2o1 (stereo unspecified) | 50% (inactive)
Cc1ccc2c(=O)cc(C(=O)Nc3nnc(CC(C)C)s3)oc2c1C | 61% (inactive)
CCOC(=O)c1cc(-c2ccccc2)n(-c2cccc(C(=O)Nc3ccc(OC)cc3)c2)c1C | 83% (inactive)
C=CCSc1nc2sc3c(c2c(=O)n1CC=C)CCCC3 | 98% (inactive)
Cc1ccc(NC(=O)CC(C)S(=O)(=O)c2ccc3c(c2)NC(=O)CO3)cc1C (stereo unspecified) | 85% (inactive)
Cc1c(NC(=O)c2cc3ccccc3o2)cccc1-c1nc2ccccc2o1 | 36% (active)
COc1ccc(-n2c(=O)c3c4c(sc3n(Cc3ccccc3C)c2=O)CCCC4)c(OC)c1 | 64% (inactive)
Cc1cc(NC(c2nnc(-c3ccccc3)o2)c2ccccc2F)ccc1Br (stereo unspecified) | 40% (inactive)
COc1ccc(CCNC(=O)c2cn(C)c3ccc(S(=O)(=O)N(C)C)cc3c2=O)cc1OC | 84% (inactive)
CCOc1ccccc1NC(=O)C(=O)NCCc1sc(-c2cccc(F)c2)nc1C | 90% (inactive)
Cc1cc(C)nc(-n2nc(C)c3c2N(Cc2ccccc2C)C(=O)CC3c2ccc(Cl)cc2)n1 (stereo unspecified) | 72% (inactive)
CCOc1ccc2nc(N3CCC(C(=O)Nc4ccccc4CC)CC3)sc2c1 | 70% (inactive)
O=S(=O)(c1ccccc1)n1nc(-c2ccc(Cl)cc2)nc1NCc1ccc(F)cc1 | 53% (inactive)
COc1cc(C2c3c(-c4cc(C)ccc4O)n[nH]c3C(=O)N2CCCO)ccc1OCCC(C)C (stereo unspecified) | 58% (inactive)
Cc1ccc(NC(=O)CCn2cnc3onc(-c4ccc(F)cc4)c3c2=O)c(Br)c1 | 102% (inactive)
CCn1cc(C(=O)NCc2ccc(F)cc2)c(=O)c2cc(S(=O)(=O)N(C)C)ccc21 | 81% (inactive)
O=C(Nc1ccc(F)cc1F)C1CCCN1S(=O)(=O)c1cccc2nsnc12 (stereo unspecified) | 94% (inactive)
COc1ccc(NC(=O)Cn2c(=O)nc(-c3ccccc3)c3ccccc32)cc1OC | 78% (inactive)
Cc1ccc(C)c(CN2C(=O)c3ccccc3S(=O)(=O)c3ccc(C(=O)N4CCCCC4)cc32)c1 | 61% (inactive)
